Source: PubChem
The entries come from a sample that favours hits as a whole.
RBX1-CUL1 inh: inhibitors of human ROC1-CUL1 ubiquitin ligase activity | in vitro K48 di-Ub FRET, acceptor:donor ratio, 45 min | inhibition, % at 10 µM | 0.6% of 140,000 active | AID 1347404, 2020; in the data active means inhibition above about 25%
Target sequence (P62877 whole entry, looked up): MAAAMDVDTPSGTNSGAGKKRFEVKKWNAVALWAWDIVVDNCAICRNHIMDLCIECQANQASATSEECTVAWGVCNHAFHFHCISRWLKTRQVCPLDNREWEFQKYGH
Target sequence (Q13616 whole entry, looked up): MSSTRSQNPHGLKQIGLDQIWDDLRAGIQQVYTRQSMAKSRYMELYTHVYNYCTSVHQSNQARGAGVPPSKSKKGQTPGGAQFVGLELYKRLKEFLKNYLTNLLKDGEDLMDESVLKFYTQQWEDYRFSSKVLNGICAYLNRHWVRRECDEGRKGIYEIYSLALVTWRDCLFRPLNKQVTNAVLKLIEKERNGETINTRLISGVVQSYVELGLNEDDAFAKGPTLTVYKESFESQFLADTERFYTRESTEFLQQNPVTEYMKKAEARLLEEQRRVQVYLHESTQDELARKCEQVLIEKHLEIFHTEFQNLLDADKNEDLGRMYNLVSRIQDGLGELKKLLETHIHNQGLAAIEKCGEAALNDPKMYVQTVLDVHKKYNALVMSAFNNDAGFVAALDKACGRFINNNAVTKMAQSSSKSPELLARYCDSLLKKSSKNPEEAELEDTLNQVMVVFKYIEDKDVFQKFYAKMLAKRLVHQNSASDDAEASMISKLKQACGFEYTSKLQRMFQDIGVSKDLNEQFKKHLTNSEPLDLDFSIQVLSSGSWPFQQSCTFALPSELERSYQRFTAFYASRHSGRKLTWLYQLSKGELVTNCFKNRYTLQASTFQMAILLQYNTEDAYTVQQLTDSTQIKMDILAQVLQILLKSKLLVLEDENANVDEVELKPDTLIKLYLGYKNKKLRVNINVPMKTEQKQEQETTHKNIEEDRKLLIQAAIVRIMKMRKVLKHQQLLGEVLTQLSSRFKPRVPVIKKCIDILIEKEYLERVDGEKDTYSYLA
* hit, by the source's call.

SMILES	RBX1-CUL1 inh
CCN(CC)C(=O)c1c(NC(=O)c2ccco2)sc2c1CCC(C(C)(C)C)C2 (centres undefined)	14
CCOC(=O)c1c(NC(=O)c2c(F)cccc2F)sc(C)c1-c1cccc(Cl)c1	1
COc1cc(OC)nc(Oc2cccc(OC)c2N)n1	4
CC1=NN(c2ccc(S(N)(=O)=O)cc2)C(=O)C1=Nc1ccc(N(C)C)cc1	64*
CCc1ccc(/C(C)=N/NC(=O)c2ccc(OC3CCCC3)cc2)cc1	-10
CCc1ccc(/C=C2\C(=O)NC(=S)N(C)C2=O)cc1	-2
O=C1NN(c2ccc(F)c(Cl)c2)C(=O)/C1=C\c1cccc(OC(=O)c2cccs2)c1	97*
O=C1NC(=S)N(c2ccccc2)C(=O)/C1=C/c1ccc(Sc2ccc(Cl)cc2)s1	33*
O=C1NN(c2ccc(Br)cc2)C(=O)/C1=C\c1ccc(O)cc1	2
O=c1ccc(=O)n(-c2ccccc2)[nH]1	5
CCC1(C)CC(CCNCc2ccccc2O)(c2ccc(OC)cc2)CCO1 (centres undefined)	6
NC1=NC(=Nc2ccc(Cl)c(C(F)(F)F)c2)c2ccccc21	0
CC(C)=CC(=O)/C=C(/C)c1cccs1	-5
CCOC(=O)C1=NNC2C(=O)N(c3ccccc3[N+](=O)[O-])C(=O)C12 (centres undefined)	3
Cc1cn2c3c(=O)n(CC(C)C)c(=O)n(C)c3nc2n1-c1ccccc1O	5
O=C(NC(=S)Nc1ccccc1C(F)(F)F)c1ccccc1Cl	5
CCOc1cc(CNc2ccc(O)cc2)cc(Br)c1OCc1ccc(Cl)cc1	76*
COc1ccc(CCN(C)C2CCCN(Cc3cccnc3)C2)cc1OC (centres undefined)	11
COC(=O)c1ccc2c(c1)C1C=CCC1C(c1ccc([N+](=O)[O-])cc1)N2 (centres undefined)	2
Fc1cccc(CN2CCC(c3nc(-c4cccnc4)ncc3-c3ccccc3)CC2)c1F	1
C=CCNC(=O)c1nnn(-c2ccc(C)cc2)c1CCC	12
CC1CN(S(=O)(=O)c2ccc(F)cc2)CC(C)O1 (centres undefined)	-3
Oc1c(Br)cc(C(=C(Cl)Cl)c2cc(Br)c(O)c(Br)c2)cc1Br	66*
CCN=C1CC=CC=C(C(=O)/C=C/c2ccc3c(c2)OCO3)C1=O	4
Cn1c2ccc(N)cc2c2cc(Br)ccc21	-3
SMILES	RBX1-CUL1 inh
CCOC(=O)c1nn(-c2ccc(C)cc2)c(N=Nc2ccc3c(c2)OCCO3)c1O	-1
C=CCN1C(=O)N=C(Cc2ccc(-c3cccc(Br)c3)o2)C1=O	-1
COc1ncc(CN2CCC3(CCCN(Cc4ccc(F)cc4)C3=O)C2)cn1 (centres undefined)	6
CC(=O)Oc1cc(C(=O)Nc2ccc(Oc3ccccc3)cc2)cc(OC(C)=O)c1OC(C)=O	38*
Cc1cccc(C(=O)Nc2nnc(SCc3ccc(Br)cc3)s2)c1	-1
C=CCOc1ccccc1NC(=O)C1CC1	3
O=C(CSc1n[nH]c(-c2ccc(Br)cc2)n1)c1ccc([N+](=O)[O-])cc1	0
CN=C1CC=CC=C(/C(C)=N/Nc2ccccc2)C1=O	-5
CCN(CC)CCn1c(C)cn2c3c(=O)[nH]c(=O)n(C)c3nc12	3
Cc1ccc(CN2CCC(N3CCCC(C(=O)NC4CC4)C3)CC2)cc1C (centres undefined)	2
CC1=NN(c2ccc(Cl)c(C(=O)O)c2)C(=O)/C1=C\c1cnn(-c2ccc(C)c(C)c2)c1	100*
O=C(CCCCCC(=O)NCCN1CCCCCC1)NCCN1CCCCCC1	-6
CNC(=O)c1cnc2sc(N3CCC(C)CC3)nn2c1=O	8
CN1C(=O)/C(=C/c2ccc3c(c2)OCO3)SC1=Nc1ccc(C(=O)O)cc1	12
O=C(/C(=C/c1ccccc1)Sc1ccccc1)c1ccc([N+](=O)[O-])o1	3
COc1cccc(C(=O)N(c2ccccc2)C2CC(C)N(C(=O)c3ccc(C)cc3)c3ccccc32)c1 (centres undefined)	-5
O=C1C2C(c3ccc(Br)cc3)OC3(C(=O)c4ccccc4C3=O)C2C(=O)N1c1ccc(Oc2ccc(Cl)cc2)cc1 (centres undefined)	0
COC(=O)c1ccc(C(=O)OC)c(NC(=O)c2ccc(Br)cc2)c1	-9
Cc1ccc(-c2nn3c(N)c(C=C4C=Nc5ccccc54)c(=O)nc3s2)cc1	2
CS(=O)(=O)Oc1ccc2c(-c3ccccc3C(=O)O)c3ccc(=O)c(I)c-3oc2c1I	117*
N#C/C(=C\c1ccco1)C(=O)c1cccs1	57*
COc1ccc(CC(=O)Nc2ccc(-c3ccc(NC(=O)Cc4ccc(OC)cc4)c(C(=O)O)c3)cc2C(=O)O)cc1	5
COc1ccc(C(=O)Oc2c(Sc3ccc(C)cc3)c(C)nn2C(C)(C)C)cc1OC	-8
O=C(O)COc1ccc(Br)cc1/C=C1\SC(=O)N(c2cccc(Cl)c2)C1=O	51*
CC1CC(=O)C2=C(C1)Nc1ncnn1C2c1cccc(F)c1 (centres undefined)	-13
SMILES	RBX1-CUL1 inh
Cc1[nH]n(-c2ccccc2)c(=O)c1C(c1ccc(-c2ccc(Br)cc2)o1)c1c(C)[nH]n(-c2ccccc2)c1=O	-9
O=C(c1coc(COc2cccc3cccnc23)n1)N1CC[C@@H]2CCCC[C@H]2C1	57*
CCOC(=O)C1=C2Oc3ccc(Cl)cc3N2C(=O)C(=NC(=O)c2ccc(C)cc2)C1	1
Cc1ccc(CN2C(=O)S/C(=C\c3ccc(OCC(=O)Nc4ccccc4C)cc3)C2=O)cc1	-1
O=C(c1ccc2c(c1)CCN2S(=O)(=O)c1ccccc1)N1CCOCC1	1
CCOc1cc(/C=C2\C(=O)NN(c3ccccc3)C2=O)cc(Br)c1OCc1ccccc1C	30*
COc1ccc(CC(=O)Nc2ccc(S(=O)(=O)Nc3cc(OC)nc(OC)n3)cc2)cc1	35*
CCN=C1CC=CC=C(C(=O)/C=C/c2ccc(Cl)c(Cl)c2)C1=O	62*
CCOC(=O)c1c2c(n3ccccc13)C(=O)c1ccccc1C2=O	-1
O=C(Nc1ccccc1)Oc1c(Cl)cc2oc(=O)sc2c1Br	16
O=C(c1cn(CCN2CCCCC2)nn1)N1CCCO1	1
c1ccc(SCc2nnc3n2N=C(c2ccccc2)CS3)cc1	9
CC(C)(C)c1ccc(C(=O)N(Cc2ccc(F)cc2)C2CCS(=O)(=O)C2)cc1 (centres undefined)	-4
CC(C)c1cc(/C=C2\OC(=O)c3ccccc32)cc(C(C)C)c1O	-9
CCc1[nH]n2c(=O)c(CC(=O)OC)c(C)nc2c1-c1ccc(OC)cc1	10
Cc1c(N=NC2C(=O)N(c3ccccc3)N=C2N)c(=O)n(-c2ccccc2)n1C (centres undefined)	-5
O=C(c1cc(Br)ccc1Cl)N1CCN(c2cccc(C(F)(F)F)c2)CC1	0
CC(=O)C(C(C)=O)C1=CC(=O)C(=O)c2ccccc21	103*
CC(=O)Oc1ccc(-n2c(C)cc(/C=C3\C(=O)N(c4ccccc4)N=C3C)c2C)cc1	4
Cc1ccccc1OC(C)C(=O)Nc1ccccc1 (centres undefined)	-2
O=C1S/C(=C\c2cc(Cl)c(O)c(Cl)c2)C(=O)N1c1ccc(Cl)cc1	22
CCC(c1ccccc1)c1n[nH]c2c1CN(C(=O)c1ccc(OC)o1)CC2 (centres undefined)	-3
Cc1c(Sc2c(C)n(C)n(-c3ccccc3)c2=O)c(=O)n(-c2ccccc2)n1C	2
C=CCc1cc(/C=c2/sc3n(c2=O)C(c2ccc(OC)cc2OC)C(C(=O)OCC)=C(C)N=3)cc(OC)c1O (centres undefined)	-6
Cc1ccc(/C=C2\N=C(c3ccc(C)cc3)OC2=O)cc1	-7
CC(=O)C(C(C)=O)C1=C(Br)C(=O)C(=O)c2c(C(=O)c3ccccc3)coc21	12
